Results: PubChem BioAssay (NCATS)
Where “and” joins values, the source holds several entries; their conditions need not be identical. Identical values can stand only once. Inconclusive results are not listed. Calls of active or inactive are those of the source. Unless noted, calls follow the shape of the dose curve; as a rule, active = well fitted curve in the direction sought with a large enough effect; inconclusive = small, poorly fitted or top-dose-only effect, or another doubt; inactive = no such curve, though single readings can be large; an effect the other way counts as inactive or inconclusive.

Assays:
[1] = qHTS assay for small molecule agonists of retinoid X receptor alpha signaling (AID 588544; calls by dose curve;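 as to activation: 0% = DMSO basal wells and 100% = reference agonist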); conditions: HEK293T RXRa-UAS-bla, beta-lactamase reporter, 18 h; 530 nm emission
[2] = target: Retinoic acid receptor RXR-alpha (Homo sapiens) (UniProt P19793); experiment: as above
Retinoic acid receptor RXR-alpha (Homo sapiens), sequence (P19793 whole entry, looked up): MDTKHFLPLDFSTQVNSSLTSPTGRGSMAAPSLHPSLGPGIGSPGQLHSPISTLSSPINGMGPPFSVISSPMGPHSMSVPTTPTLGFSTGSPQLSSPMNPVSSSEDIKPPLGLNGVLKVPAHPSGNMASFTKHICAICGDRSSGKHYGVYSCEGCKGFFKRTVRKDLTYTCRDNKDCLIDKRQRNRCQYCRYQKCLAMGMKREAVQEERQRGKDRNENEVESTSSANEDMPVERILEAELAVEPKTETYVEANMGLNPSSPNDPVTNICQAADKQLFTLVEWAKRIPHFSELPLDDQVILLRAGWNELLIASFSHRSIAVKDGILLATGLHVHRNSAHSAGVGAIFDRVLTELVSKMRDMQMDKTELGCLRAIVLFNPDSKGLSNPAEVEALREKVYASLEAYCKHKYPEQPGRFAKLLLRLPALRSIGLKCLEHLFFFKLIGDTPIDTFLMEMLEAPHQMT

[3] = qHTS assay for small molecule antagonists of retinoid X receptor alpha signaling (AID 588546; active = well fitted inhibition curve with a large enough effect in the signal ratio, with a control signal flat, not every such curve was filed as active; the % refers to the signal ratio;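 also: cells stimulated with 9-cis-retinoic acid as agonist; % is scaled to controls: 0 for no effect and ±100 for the full control effect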); conditions: HEK293T RXRa-UAS-bla, beta-lactamase ratio, antagonist mode; measured here: W530 green channel, cytotoxicity proxy
Outline: (§1)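 Beta-lactamase reporter inhibition, read as CCF4 fluorescence ratio (ex 405, em 460/530 nm) after 2 h at RT. HEK293T UAS-bla cells, 2500/well, were stimulated with 9-cis-RA at 500 or 100 nM final alongside test compound for 18 h at 37 C.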

[4] = target: Retinoic acid receptor RXR-alpha (Homo sapiens) (UniProt P19793); experiment: as above; conditions: HEK293T RXRa-UAS-bla, beta-lactamase ratio, antagonist mode
Outline: as §1

[5] = target: Thyroid hormone receptor beta (Homo sapiens) (UniProt P10828); experiment: qHTS assay for small molecule antagonists of thyroid hormone receptor beta signaling (AID 588547; active = well fitted inhibition curve with a large enough effect in the signal ratio, with a control signal flat, not every such curve was filed as active; the % refers to the signal ratio;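 also: cells stimulated with 0.4 nM T3 agonist during compound exposure; series mostly up to about 77 µM; % is scaled to controls: 0 for no effect and ±100 for the full control effect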); conditions: TR-UAS-bla HEK293, beta-lactamase ratio, antagonist mode, 18 h
Thyroid hormone receptor beta (Homo sapiens), sequence (P10828 whole entry, looked up): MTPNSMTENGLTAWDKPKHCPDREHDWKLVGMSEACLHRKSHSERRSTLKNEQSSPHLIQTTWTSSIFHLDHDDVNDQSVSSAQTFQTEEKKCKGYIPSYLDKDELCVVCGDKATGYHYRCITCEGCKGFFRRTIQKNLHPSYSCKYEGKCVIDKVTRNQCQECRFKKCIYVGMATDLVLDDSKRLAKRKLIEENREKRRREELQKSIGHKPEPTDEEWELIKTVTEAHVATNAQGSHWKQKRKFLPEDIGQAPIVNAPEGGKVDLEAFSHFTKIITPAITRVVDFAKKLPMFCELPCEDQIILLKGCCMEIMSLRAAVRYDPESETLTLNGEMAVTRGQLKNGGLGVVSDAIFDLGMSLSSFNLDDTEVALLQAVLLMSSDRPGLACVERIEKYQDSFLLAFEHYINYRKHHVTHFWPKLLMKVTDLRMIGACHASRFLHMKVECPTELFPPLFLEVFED
Outline: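 TR-UAS-bla GripTite HEK293 cells in 2% charcoal/dextran FBS medium were preincubated 4 h at 37 C, given compound (0.59 nM to 92 uM) plus 0.4 nM T3 (final) for 18 h, then CCF4 for 2 h at RT; Hill fit gave IC50.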

[6] = qHTS assay for small molecule agonists of the antioxidant response element (ARE) signaling pathway (AID 651741; active = well fitted activation curve with a large enough effect in the signal ratio; the % refers to the signal ratio; also: % of control where 0% means no effect)
Outline: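 Beta-lactamase reporter expression driven by the antioxidant response element in HepG2 cells was detected by fluorescence with LiveBLAzer B/G FRET substrate (2 h, room temperature) following 16 h compound treatment at 37 C.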

[7] = qHTS assay for small molecule activators of the p53 signaling pathway (AID 651743; active = well fitted activation curve with a large enough effect in the signal ratio, not every such curve was filed as active; the % refers to the signal ratio; also: series mostly up to about 92 µM; % of control where 0% means no effect); conditions: HCT-116 p53RE-bla, beta-lactamase FRET ratio, 16 h; activation: stronger effect = higher value
Outline: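 Here HCT-116 cells with an integrated p53-responsive beta-lactamase gene were incubated with compounds (16 hours, 37 C) after a 5-hour plating period; beta-lactamase activity was detected as fluorescence intensity via B/G FRET substrate.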

[8] = qHTS assay for small molecule activators of the nuclear factor-kappa B (NF-kB) signaling pathway (AID 651749; active = well fitted activation curve with a large enough effect in the signal ratio; the % refers to the signal ratio; also: series mostly up to about 77 µM; % of control where 0% means no effect); conditions: NF-kB-bla ME-180 cells, beta-lactamase FRET ratio, 16 h; activation: stronger effect = higher value
Outline: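 Beta-lactamase reporter expression, controlled by NF-kB response elements in ME-180 cells, was quantified fluorometrically via FRET disruption; cells at 2,000/well had been incubated with 23 nL test compound for 16 hr.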

[9] = qHTS assay for small molecule disruptors of the mitochondrial membrane potential - 5 hr assay (AID 651755; calls by dose curve; also: % is scaled to controls: 0 for no effect and ±100 for the full control effect; nearly all actives have a fitted effect of over 40% in size)
Outline: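 Seed HepG2 overnight, add compound, incubate 5 hr at 37C and 5% CO2, stain 30 min with Mito-MPS, then measure monomer (490/535 nm) and aggregate (540/590 nm) fluorescence.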

[10] = target: Tumor necrosis factor (Homo sapiens) (UniProt P01375); experiment: qHTS assay to identify small molecules that stimulate Tumor Necrosis Factor-alpha (TNF-alpha) secretion (AID 651757; active = well fitted curve in the direction sought with a large enough effect in the signal ratio; the % refers to the signal ratio; also: 0% is about no effect)
Tumor necrosis factor (Homo sapiens), sequence (P01375 whole entry, looked up): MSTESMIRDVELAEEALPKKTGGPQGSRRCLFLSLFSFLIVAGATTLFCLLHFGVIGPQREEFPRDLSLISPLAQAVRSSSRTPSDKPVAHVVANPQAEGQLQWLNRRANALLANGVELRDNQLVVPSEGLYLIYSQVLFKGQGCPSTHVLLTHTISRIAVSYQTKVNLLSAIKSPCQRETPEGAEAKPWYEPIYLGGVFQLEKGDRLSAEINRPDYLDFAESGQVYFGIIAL
Outline: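 THP-1 cells, 3000/well; compound 17 hrs, 37 C; add cryptate/XL665 anti-TNF-alpha antibody pair; 3 hr RT; TR-FRET (HTRF) read of secreted TNF-alpha. Quantitative HTS format.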

[11] = qHTS assay to identify small molecules that stimulate interleukin-8 (IL-8) secretion (AID 651758; active = well fitted activation curve with a large enough effect in the signal ratio; the % refers to the signal ratio; also: 0% is about no effect)
Outline: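 Quantitative HTS in THP-1 monocytic cells at 2000 cells per well, with 16 hrs compound incubation at 37 C. IL-8 in the medium was then quantified by HTRF immunoassay, read after 1-3 hrs at room temperature.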

[12] = qHTS assay for environmental chemicals that activate the Aryl hydrocarbon Receptor (AhR) signaling pathway (AID 651777); conditions: 1A2-DRE human hepatoma cells, luciferase, 24 h; activation: stronger effect = higher value; also: % of control where 0% means no effect; nearly all actives have a fitted effect of over 15% in size
Outline: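 Human hepatoma 1A2-DRE cells stably carrying a DRE/CYP1A2 promoter–luciferase reporter, 1,200 cells/well, exposed to compound 24 hr at 37 C. Luciferase read by One-Glo luminescence after 30 min at room temperature; increased signal marks AhR activation.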

[13] = target: Peroxisome proliferator-activated receptor alpha (Homo sapiens) (UniProt Q07869); experiment: qHTS assay for small molecule agonists of the peroxisome proliferator-activated receptor alpha (PPARalpha) signaling pathway (AID 651778); conditions: PathHunter PPARalpha complementation, chemiluminescence, 6 h; stronger effect = higher value; also: % of control where 0% means no effect
Peroxisome proliferator-activated receptor alpha (Homo sapiens), sequence (Q07869 whole entry, looked up): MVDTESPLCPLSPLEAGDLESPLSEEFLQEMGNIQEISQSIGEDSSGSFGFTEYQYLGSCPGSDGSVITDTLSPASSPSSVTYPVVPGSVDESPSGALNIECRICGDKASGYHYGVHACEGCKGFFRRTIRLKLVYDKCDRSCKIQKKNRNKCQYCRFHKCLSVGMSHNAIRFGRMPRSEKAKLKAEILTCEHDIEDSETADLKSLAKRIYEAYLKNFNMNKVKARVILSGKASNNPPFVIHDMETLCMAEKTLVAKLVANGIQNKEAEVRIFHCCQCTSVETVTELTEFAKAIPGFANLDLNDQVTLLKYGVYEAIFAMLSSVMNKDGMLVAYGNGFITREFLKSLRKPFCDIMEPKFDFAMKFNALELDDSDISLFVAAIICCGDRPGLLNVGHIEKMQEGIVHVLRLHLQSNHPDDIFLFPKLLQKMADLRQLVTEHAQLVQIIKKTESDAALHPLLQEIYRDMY
Outline: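 Cells plated at 2,000/well and held overnight at 37 C, 5% CO2, then compound added by pin tool for 6 hr; after PathHunter detection reagent and 60 min at room temperature, chemiluminescence from enzyme complementation was read.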

[14] = qHTS assay for small molecule agonists of the antioxidant response element (ARE) signaling pathway measured by Nrf2-dependant transcriptional activity (AID 720636; active = well fitted curve in the direction sought with a large enough effect in the repeat runs; an effect the other way counts as inactive or inconclusive; also: % of control where 0% means no effect)
Outline: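 ARE-luc HepG2 cells carrying an Nrf2-responsive luciferase reporter, in medium with 1% dialyzed FBS, exposed to compound for 16 hr at 37 C, 5% CO2. Luminescence read 30 min after ONE-Glo addition.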

[15] = qHTS assay for small molecule antagonists of the retinoid-related orphan receptor gamma (ROR-gamma) signaling pathway - cell viability counter screen (AID 720652; active = well fitted curve in the direction sought with a large enough effect in the repeat runs; an effect the other way counts as inactive or inconclusive;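 also: CHO reporter cells with doxycycline-induced ROR-gamma expression; series mostly up to about 92 µM; compound exposure lasted 16 hr before ATP read; % is scaled to controls: 0 for no effect and ±100 for the full control effect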)
Outline: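 CHO RORE-LUC/TET-ROR line, 1,000 cells/well, 37 C 5% CO2 5 hr; cpd or DMSO + doxycycline induction, 16 hr. CellTiter-Glo, 30 min RT, luminescence = ATP content.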

[16] = qHTS assay for small molecule agonists of the antioxidant response element (ARE) signaling pathway measured by Nrf2-dependant transcriptional activity - cell viability counter screen (AID 720653; active = well fitted curve in the direction sought with a large enough effect in the repeat runs; an effect the other way counts as inactive or inconclusive; also: % is scaled to controls: 0 for no effect and ±100 for the full control effect); conditions: ARE-bla HepG2 viability, CellTiter-Glo ATP luminescence, 16 h; stronger effect = lower value
Outline: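 ARE-bla HepG2 cells (2,000/well) rested 5 hrs at 37C/5% CO2, then exposed to compounds in DMSO for 16 hrs. Viability was read in the same wells as intracellular ATP by luminescence, 30 min at room temperature after reagent addition.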

[17] = qHTS assay for cell viability of HEK293 cells (AID 743288); conditions: ATP luminescence (CellTiter-Glo), 18 h; max response: stronger effect = lower value; also: % is scaled to controls: 0 for no effect and ±100 for the full control effect; nearly all actives have a fitted effect of over 50% in size
Outline: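 HEK293, 18 h, 37 C, ATP luminescence. Cells at 2,000/well were allowed at least 5 h to settle before dosing; CellTiter-Glo developed 30 min at RT.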

[18] = qHTS assay for cell viability of the p53RE-bla HCT-116 cell line (AID 743292); also: % is scaled to controls: 0 for no effect and ±100 for the full control effect; nearly all actives have a fitted effect of over 55% in size
Outline: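 CellSensor p53RE-bla HCT-116 cells (4,000/well) pre-incubated 5 h at 37 C, then exposed to compounds in DMSO for 16 h at 37 C. Viability read as ATP content by CellTiter-Glo luminescence after 30 min at room temperature.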

[19] = target: Rap guanine nucleotide exchange factor 3 (Homo sapiens) (UniProt O95398); experiment: Confirmatory qHTS for antagonist of cAMP-regulated guanine nucleotide exchange factor 3 (EPAC1) (AID 1645880);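 also: plate controls were DMSO only for no effect and full effect of the ATA control for full effect; nearly all actives have a fitted effect of over 55% in size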
Rap guanine nucleotide exchange factor 3 (Homo sapiens), sequence (O95398 whole entry, looked up): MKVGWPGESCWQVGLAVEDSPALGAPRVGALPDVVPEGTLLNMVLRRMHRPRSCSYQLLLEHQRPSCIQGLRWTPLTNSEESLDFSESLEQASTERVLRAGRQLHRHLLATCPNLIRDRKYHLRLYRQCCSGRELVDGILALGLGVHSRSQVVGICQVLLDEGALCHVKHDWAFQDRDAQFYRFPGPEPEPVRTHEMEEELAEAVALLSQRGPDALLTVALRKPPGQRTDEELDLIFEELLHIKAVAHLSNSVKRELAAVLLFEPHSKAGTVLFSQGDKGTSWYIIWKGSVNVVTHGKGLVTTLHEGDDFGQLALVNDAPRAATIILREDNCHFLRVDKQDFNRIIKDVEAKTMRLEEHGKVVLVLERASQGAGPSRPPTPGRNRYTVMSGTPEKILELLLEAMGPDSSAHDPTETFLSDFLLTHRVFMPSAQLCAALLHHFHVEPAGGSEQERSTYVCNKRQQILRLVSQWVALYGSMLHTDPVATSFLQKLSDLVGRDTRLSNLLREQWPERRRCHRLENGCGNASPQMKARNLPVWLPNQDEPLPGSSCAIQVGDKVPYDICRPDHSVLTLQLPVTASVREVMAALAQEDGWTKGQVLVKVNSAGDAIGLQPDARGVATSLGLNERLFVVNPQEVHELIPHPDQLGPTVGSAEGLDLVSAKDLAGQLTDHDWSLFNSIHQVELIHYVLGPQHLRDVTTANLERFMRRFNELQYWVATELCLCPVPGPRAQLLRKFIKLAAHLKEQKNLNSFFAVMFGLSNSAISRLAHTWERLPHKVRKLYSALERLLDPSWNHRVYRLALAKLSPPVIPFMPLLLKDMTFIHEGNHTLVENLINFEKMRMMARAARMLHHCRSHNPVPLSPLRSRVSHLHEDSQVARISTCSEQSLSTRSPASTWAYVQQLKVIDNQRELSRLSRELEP
Outline: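 Released BODIPY-GDP fluoresces less than Rap1-bound BODIPY-GDP; the signal is followed at 480/540 nm at 5-min intervals over 30 min, after 5 min at room temperature. Reactions contain 100 nM EPAC1, 250 nM RAP1B-BODIPY-GDP and 50 uM GDP; results are normalized to ATA and DMSO.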

[20] = target: Rap guanine nucleotide exchange factor 3 (Homo sapiens) (UniProt O95398); experiment: Confirmatory qHTS for agonist of cAMP-regulated guanine nucleotide exchange factor 3 (EPAC1) (AID 1645881);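 also: EPAC1 catalysed release of BODIPY-GDP from Rap1B seen as fluorescence loss; 100% = effect of cAMP agonist control; nearly all actives have a fitted effect of over 75% in size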
[21] = target: Rap guanine nucleotide exchange factor 4 (Homo sapiens) (UniProt Q8WZA2); experiment: Confirmatory qHTS for agonist of cAMP-regulated guanine nucleotide exchange factor 4 (EPAC2) (AID 1645884);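 also: nucleotide exchange releases bodipy-GDP from Rap1 and this lowers its fluorescence; % is scaled to controls: 0 for no effect and ±100 for the full control effect; nearly all actives have a fitted effect of over 65% in size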
Rap guanine nucleotide exchange factor 4 (Homo sapiens), sequence (Q8WZA2 whole entry, looked up): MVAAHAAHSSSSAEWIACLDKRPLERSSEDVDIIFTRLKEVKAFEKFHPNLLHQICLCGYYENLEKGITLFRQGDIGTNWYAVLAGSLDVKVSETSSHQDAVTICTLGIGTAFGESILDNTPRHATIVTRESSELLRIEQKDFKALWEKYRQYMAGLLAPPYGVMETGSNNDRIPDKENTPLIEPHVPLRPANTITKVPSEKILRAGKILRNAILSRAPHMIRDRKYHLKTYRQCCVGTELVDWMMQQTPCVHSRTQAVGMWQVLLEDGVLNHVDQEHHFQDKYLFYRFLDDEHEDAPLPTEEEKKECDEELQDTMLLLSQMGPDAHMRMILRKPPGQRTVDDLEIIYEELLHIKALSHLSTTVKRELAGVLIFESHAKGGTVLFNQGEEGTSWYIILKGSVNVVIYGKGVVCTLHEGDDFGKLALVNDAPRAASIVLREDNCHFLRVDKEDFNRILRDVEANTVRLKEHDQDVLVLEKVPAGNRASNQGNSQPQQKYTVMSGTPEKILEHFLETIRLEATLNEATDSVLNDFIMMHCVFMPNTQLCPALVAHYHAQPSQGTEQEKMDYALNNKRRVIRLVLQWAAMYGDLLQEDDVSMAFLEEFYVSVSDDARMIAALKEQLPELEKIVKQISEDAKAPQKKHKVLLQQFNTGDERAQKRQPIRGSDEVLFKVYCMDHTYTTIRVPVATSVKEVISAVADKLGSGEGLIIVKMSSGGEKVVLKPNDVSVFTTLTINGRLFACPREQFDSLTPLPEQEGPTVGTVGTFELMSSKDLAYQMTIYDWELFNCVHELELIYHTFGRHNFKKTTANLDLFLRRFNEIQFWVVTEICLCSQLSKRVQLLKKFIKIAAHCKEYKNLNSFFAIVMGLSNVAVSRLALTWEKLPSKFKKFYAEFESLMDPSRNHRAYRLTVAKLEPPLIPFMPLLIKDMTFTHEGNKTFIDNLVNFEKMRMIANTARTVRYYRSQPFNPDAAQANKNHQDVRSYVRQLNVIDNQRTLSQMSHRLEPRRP

[22] = target: Nuclear receptor subfamily 1 group I member 2 (Rattus norvegicus) (UniProt Q9R1A7); experiment: qHTS assay for small molecule activators of the rat pregnane X receptor (rPXR) signaling pathway (AID 651751; call rule not given here; also: 0% is about no effect); conditions: rPXR reporter cells, luciferase (One-Glo), 24 h
Nuclear receptor subfamily 1 group I member 2 (Rattus norvegicus), sequence (Q9R1A7 whole entry, looked up): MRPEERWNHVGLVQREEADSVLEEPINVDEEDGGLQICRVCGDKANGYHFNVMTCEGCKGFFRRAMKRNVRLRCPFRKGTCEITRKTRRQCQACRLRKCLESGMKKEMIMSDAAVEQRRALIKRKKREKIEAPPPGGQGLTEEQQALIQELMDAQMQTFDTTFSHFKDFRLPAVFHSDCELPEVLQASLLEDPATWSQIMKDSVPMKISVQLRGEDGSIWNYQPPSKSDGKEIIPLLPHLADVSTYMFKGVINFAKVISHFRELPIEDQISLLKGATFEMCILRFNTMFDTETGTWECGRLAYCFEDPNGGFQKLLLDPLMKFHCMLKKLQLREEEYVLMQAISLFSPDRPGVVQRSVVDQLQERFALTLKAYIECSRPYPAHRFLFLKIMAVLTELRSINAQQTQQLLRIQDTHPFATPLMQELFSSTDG

[23] = qHTS assay for small molecule activators of the human pregnane X receptor (PXR) signaling pathway (AID 720659; call rule not given here; also: 0% is about no effect)

CCCCOC(=O)c1ccccc1C(=O)OCCCC
inactive: Potency [2] | max response [4] -10.9% | activity change % (negative = inhibition) [5] 17.1% and -3.92% | Potency [6] | activation [7] -2.51% and -0.006% | activation [8] -1.75% and -1.98% | Potency [9] | outcome [10] | Potency [11] | activation [12] -0.984% and 1.91% | max response [13] -1.47% and -0.868% | outcome [14] | Potency [15] | max response [16] -12.7% and 12.7% | max response [17] -1.27% and -9.6% | Potency [18] | Potency [19] | Potency [20] | Potency [21] | max response [22] 4.96% and 5.3% | outcome [23]
-3.09%: max response [3]
-8.82% and -0.286%: max response [1]
